Data from the supplement of paper PMC3334620.
The full ranking holds about 33,000 sequences; the median of “E-score (-0.5 to 0.5)” is about -0.0034, and the highest 2% start at about 0.25. Only a selection was taken, and the highest values are over-represented in it overall.

Each sequence was assayed against T1, Yap3 (UniProt P38749) (assay: PBM E-score (8-mer binding enrichment) (E-score (-0.5 to 0.5)); higher = stronger / more preferred TF binding). Conditions: protein concentration: 100 nM; construct: GST-full length.
T1 sequence: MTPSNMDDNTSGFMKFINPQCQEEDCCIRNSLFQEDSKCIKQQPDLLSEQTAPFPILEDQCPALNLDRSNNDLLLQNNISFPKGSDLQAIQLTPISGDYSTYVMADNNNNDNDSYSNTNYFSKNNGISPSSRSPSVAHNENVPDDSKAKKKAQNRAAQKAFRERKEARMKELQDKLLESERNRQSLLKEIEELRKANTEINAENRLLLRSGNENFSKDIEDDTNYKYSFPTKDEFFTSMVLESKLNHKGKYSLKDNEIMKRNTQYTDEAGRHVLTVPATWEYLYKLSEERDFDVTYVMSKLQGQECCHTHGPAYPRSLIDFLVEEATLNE
Summary of the method: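 For each ungapped eight-base word taken together with its reverse complement, the Universal PBM Analysis Suite assigned an E-score. Binding data came from GST-tagged yeast transcription factors, applied at about 100-200 nM, on universal all-10-mer Agilent arrays made double-stranded by primer extension. Fluorescent anti-GST marked bound protein, and scans were normalised with masliner.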

| Sequence | PBM E-score |
| --- | --- |
| GATAACCA | 0.161 |
| ATGACTAC | 0.0437 |
| GTTAATTA | 0.262 |
| GATTTCGA | 0.12 |
| CTTATTGC | 0.0255 |
| ATATTAAA | 0.378 |
| CTTTGTAC | 0.0552 |
| AAAGATCT | -0.0503 |
| ATTACGTG | 0.397 |
| TTACTAAA | 0.401 |
| GGTAGTCA | -0.176 |
| ATTCGTAA | 0.292 |
| TAGGCCCA | -0.198 |
| ACAGACAG | 0.0669 |
| GCCTTTTA | -0.0778 |
| ATCGGAAA | 0.112 |
| AGACATCC | -0.152 |
| TAATATTA | 0.347 |
| ATCTGCGG | -0.0331 |
| AAGCTTTG | 0.0373 |
| ATCTCTCA | 0.15 |
| ACTAGCAT | -0.0172 |
| CACAACAC | 0.173 |
| CCAGATAG | -0.0894 |
| CTCTATAC | -0.129 |

| Sequence | PBM E-score |
| --- | --- |
| ATAAGAAC | 0.289 |
| CTATGGGA | -0.103 |
| GTGATCGA | 0.282 |
| CTTAGTAA | 0.429 |
| CCTAATTA | 0.136 |
| AACTGCTA | 0.00439 |
| AATCATGG | 0.127 |
| CGTCGCGA | 0.141 |
| GCTTACTA | 0.237 |
| ATTACTCC | 0.143 |
| TCTTGTAA | 0.118 |
| GAACGGTA | 0.083 |
| ATAGATTG | 0.119 |
| GTCGGGTA | 0.0387 |
| CCATATTA | 0.24 |
| ATAGGGTG | -0.123 |
| AGTACCAA | 0.281 |
| CGCTGCTC | -0.133 |
| AGCAATTC | 0.134 |
| AATTACTG | 0.218 |
| TAAAACAA | 0.0703 |
| ACGAACCA | 0.266 |
| AGTATTAA | 0.186 |
| TACATGTA | 0.255 |
| AACAACTA | 0.0618 |

| Sequence | PBM E-score |
| --- | --- |
| CGTGGCTC | -0.321 |
| GATACTAC | 0.0824 |
| ACTTAAGT | 0.193 |
| CTGACTAA | 0.392 |
| ATATATAA | 0.295 |
| CAAATATG | 0.131 |
| AAAAAACG | 0.315 |
| ATTGAGCA | 0.105 |
| GTTCATTA | 0.259 |
| GCATAATA | 0.283 |
| AGTTGTTA | 0.114 |
| GTAGCCGA | -0.114 |
| AGTTTCGG | 0.0851 |
| AGTCGACG | 0.23 |
| CATACGAC | 0.0835 |
| AGTGGAAC | -0.0961 |
| AAACGAGT | 0.217 |
| GCATTAAA | 0.177 |
| GAAAGATC | -0.0498 |
| ATAATTAA | 0.259 |
| ACGCTATC | 0.109 |
| GCAAATTA | 0.262 |
| AATCTGCG | -0.0221 |
| ACACATGT | 0.0237 |
| CCAACATC | -0.011 |

| Sequence | PBM E-score |
| --- | --- |
| CCGGCCAG | -0.181 |
| ATTAATAG | 0.228 |
| ACTACTAC | 0.0925 |
| TTCTGAAA | 0.145 |
| TATAACCA | 0.269 |
| CAAGTTCA | -0.00101 |
| CCAAGAAA | -0.00981 |
| ACATAATA | 0.353 |
| CAACATTG | 0.115 |
| AATAATCA | 0.11 |
| TAGTTCCA | 0.14 |
| GCAAATAC | 0.0311 |
| TAGGGCAA | -0.0175 |
| AATTATCA | 0.288 |
| TGATTAAA | 0.113 |
| CCTGCATC | -0.0897 |
| ACCTAAAC | 0.122 |
| CATGATTA | 0.28 |
| AGAGAGGA | -0.261 |
| CCTGTAAA | -0.0789 |
| ATTTTTAG | -0.0279 |
| GTACATAA | 0.135 |
| TACATACA | 0.209 |
| AATGCATA | 0.0923 |
| CCCAGCAC | -0.123 |

| Sequence | PBM E-score |
| --- | --- |
| AGTAATGA | 0.208 |
| AATGAAAT | 0.21 |
| AACTTGCA | 0.108 |
| AATGCAGT | 0.0696 |
| ATTACTGA | 0.154 |
| CTCTAGAA | -0.214 |
| AAAGATCC | -0.0985 |
| ACAGCAAG | 0.247 |
| TGTACCAA | 0.0503 |
| ACGTGAAA | 0.211 |
| AAGCTGAG | 0.0158 |
| GCCAAGAC | -0.195 |
| AATTAAGA | 0.154 |
| ATTACAAA | 0.37 |
| GCGCACCA | -0.0312 |
| CTATGGGC | -0.0642 |
| GTAATAAC | 0.188 |
| AATGGTCC | 0.113 |
| AAAATTAT | 0.257 |
| GATAACAA | 0.0894 |
| ATACCTAT | 0.124 |
| CATATTTA | 0.185 |
| GATAGTAA | 0.11 |
| AAATTATC | 0.251 |
| AGATTACG | 0.213 |

| Sequence | PBM E-score |
| --- | --- |
| ATGCATTC | 0.0938 |
| AGCTTTAA | 0.0942 |
| AAAATAGA | 0.256 |
| GTGACTGA | 0.167 |
| GATTAAAA | 0.192 |
| CTATATAA | 0.121 |
| CCGAGCAA | -0.0253 |
| CTTAAATA | 0.092 |
| GATCTTGA | 0.0634 |
| TTATATAA | 0.418 |
| GAGAACAC | -0.00708 |
| ACTAATCA | 0.255 |
| AGTATAAA | 0.304 |
| GAGCGTCC | -0.223 |
| AATAGTTG | 0.267 |
| GCTTCTCA | -0.0894 |
| CTACCTTC | 0.0321 |
| AATTACAA | 0.151 |
| ACTGGACC | -0.196 |
| CTGTATTA | 0.258 |
| TTCTAAAA | 0.0712 |
| CTATATTA | 0.325 |
| GTATTAAC | 0.0508 |
| CGTTGTGA | -0.0712 |
| TCTAATCA | 0.185 |

| Sequence | PBM E-score |
| --- | --- |
| CCTCAGGA | -0.184 |
| AATCAATG | 0.2 |
| CAATTCCA | -0.102 |
| CATTACTA | 0.292 |
| GAAATAAA | 0.14 |
| CGTAGATA | 0.0847 |
| ATTGGGGC | -0.0386 |
| GCAATCCA | 0.0882 |
| CGGCAGAA | 0.124 |
| AATTTACC | 0.145 |
| CCGCGAGG | -0.0632 |
| GATAGACA | 0.0506 |
| GATGGAGC | -0.108 |
| AACAAAAC | 0.239 |
| TAGCAAGA | 0.0496 |
| GCAGTGAA | 0.225 |
| GCTATTAA | 0.103 |
| GAAAATCA | 0.132 |
| AAGGATTC | -0.129 |
| GAAGAACA | 0.225 |
| ACTTATAT | 0.29 |
| TGAAAGAA | 0.297 |
